In the supplement of paper PMC9950053 one finds excitability data, which are given here for 37 compounds.

Where a name gives a salt, the structure may show the parent alone.

For the assay, the system named is Danio rerio larvae (5 dpf). The assay can be described thus: excitability (activity period 17 minus period 16, 1-s interval sound) minus DMSO control (percentage points); higher = more acoustic excitability than DMSO larvae. The note with it: 10 µM; exposure time: 3 h pre-incubation + 3 h imaging. How it is done:
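Wild-type 5 dpf zebrafish larvae (n=48 per drug, 96-well plates, 28.5 °C) were exposed to Tocris FDA-approved library compounds at 10 µM (0.1% DMSO) for 3 h before and 3 h during imaging. Images were taken every 6 s during visual and acoustic stimuli, and larvae were tracked with Z-LaP Tracker. Each measure is the treated-group mean minus the DMSO control mean (n=844), in percentage points. This mapping covers compounds with 5-character plate codes.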
For `CN(C)C(=N)NC(=N)N` [Metformin hydrochloride], the excitability worked out at 6.55. The result for `CC(C)COCC(CN(Cc1ccccc1)c1ccccc1)N1CCCC1` (configuration not stated) [Bepridil hydrochloride] reads 14.7; that for `OC(c1cc(C(F)(F)F)nc2c(C(F)(F)F)cccc12)C1CCCCN1` (configuration not stated) [Mefloquine hydrochloride], 13.3; that for `C#CCN[C@@H]1CCc2ccccc21` [Rasagiline mesylate], -0.121. The result for `COc1ccccc1Oc1c(NS(=O)(=O)c2ccc(C(C)(C)C)cc2)nc(-c2ncccn2)nc1OCCO` [Bosentan] reads -2.37; that for `CC[C@H]1OC(=O)[C@H](C)[C@@H](O[C@H]2C[C@@](C)(OC)[C@@H](O)[C@H](C)O2)[C@H](C)[C@@H](O[C@@H]2O[C@H](C)C[C@H](N(C)C)[C@H]2O)[C@](C)(O)C[C@@H](C)CN(C)[C@H](C)[C@@H](O)[C@]1(C)O` [Azithromycin], 15.8. The same measure for `CCCC1O[C@@H]2C[C@H]3[C@@H]4CCC5=CC(=O)C=C[C@]5(C)[C@H]4[C@@H](O)C[C@]3(C)[C@]2(C(=O)CO)O1` (some centres not stated) [Budesonide]: 1.14. In the case of `COc1cc([C@@H]2c3cc4c(cc3[C@@H](O[C@@H]3O[C@@H]5CO[C@@H](C)O[C@H]5[C@H](O)[C@H]3O)[C@H]3COC(=O)[C@H]23)OCO4)cc(OC)c1O` [Etoposide], the excitability came to 9.95. Take `CC(C)(C(=O)O)c1ccc(C(O)CCCN2CCC(C(O)(c3ccccc3)c3ccccc3)CC2)cc1` (configuration not stated) [Fexofenadine hydrochloride]: the excitability is -5.03. The result for `CC(=O)Nc1ccc(O)cc1` [Acetaminophen] reads -1.73. The result for `OCCN1C[C@H](O)[C@@H](O)[C@H](O)[C@H]1CO` [Miglitol] reads 4.04; that for `CNC(=O)c1cc(Oc2ccc(NC(=O)Nc3ccc(Cl)c(C(F)(F)F)c3)cc2)ccn1` [Sorafenib], 13.1. The result for `CCCCCCCN(CC)CCCC(O)c1ccc(NS(C)(=O)=O)cc1` (configuration not stated) [Ibutilide hemifumarate] reads 13.3; that for `O=c1n(CCCN2CCN(c3cccc(Cl)c3)CC2)nc2ccccn12` [Trazodone hydrochloride], 20.3; that for `CCc1nc(N)nc(N)c1-c1ccc(Cl)cc1` [Pyrimethamine], 6.57. In the case of `C[C@H]1O[C@H](O[C@H]2[C@H](O)[C@@H](O)[C@@H](O[C@H]3[C@H](O)[C@@H](O)C(O)O[C@@H]3CO)O[C@@H]2CO)[C@H](O)[C@@H](O)[C@@H]1N[C@H]1C=C(CO)[C@@H](O)[C@H](O)[C@H]1O` (some centres not stated) [Acarbose], the excitability was -4.36. The result for `CC(C)OC(=O)C(C)(C)Oc1ccc(C(=O)c2ccc(Cl)cc2)cc1` [Fenofibrate] reads 4.72; that for `CC(=O)Oc1cc2c(s1)CCN(C(C(=O)C1CC1)c1ccccc1F)C2` (configuration not stated) [Prasugrel], 5.89. The same measure for `COc1ccccc1OCC(O)CN1CCN(CC(=O)Nc2c(C)cccc2C)CC1` (configuration not stated) [Ranolazine dihydrochloride]: 4.28. For the compound `COc1cc(N)c(Cl)cc1C(=O)NC1CCN(CCCOc2ccc(F)cc2)CC1OC` (configuration not stated) [Cisapride], the excitability turned out to be 18.5. Take `CNCc1ccc(-c2[nH]c3cc(F)cc4c3c2CCNC4=O)cc1` [Rucaparib camsylate]: the excitability was 13.1. On to `N#C[C@@H]1C[C@@H]2C[C@@H]2N1C(=O)[C@@H](N)C12CC3CC(CC(O)(C3)C1)C2` [Saxagliptin hydrochloride], for which the excitability worked out at 2.14.

`O=C1CCc2ccc(OCCCCN3CCN(c4cccc(Cl)c4Cl)CC3)cc2N1` [Aripiprazole]: the excitability turned out to be 16.5. The same measure for `Clc1ccc2nsnc2c1NC1=NCCN1` [Tizanidine hydrochloride]: 6.39; for `NC(=O)OCC(COC(N)=O)c1ccccc1` [Felbamate]: -3.94. The same measure for `N#Cc1ccc2[nH]cc(CCCCN3CCN(c4ccc5oc(C(N)=O)cc5c4)CC3)c2c1` [Vilazodone hydrochloride]: 17.

For `COCCc1ccc(OCC(O)CNC(C)C)cc1` (configuration not stated) [Metoprolol tartrate], the excitability was -6.24. The same measure for `C[C@@H]1C[C@H]2[C@@H]3CCC4=CC(=O)C=C[C@]4(C)[C@@]3(F)[C@@H](O)C[C@]2(C)[C@@]1(O)C(=O)CO` [Dexamethasone]: -4.14; for `NS(=O)(=O)c1cc2c(cc1Cl)NC(C1CC3C=CC1C3)NS2(=O)=O` (configuration not stated) [Cyclothiazide]: 0.365; for `Cc1cc2c(s1)Nc1ccccc1N=C2N1CCN(C)CC1` [Olanzapine]: 2.72. The result for `CN[C@H]1CC[C@@H](c2ccc(Cl)c(Cl)c2)c2ccccc21` [Sertraline hydrochloride] reads 10.4; that for `CCCc1nn(C)c2c(=O)[nH]c(-c3cc(S(=O)(=O)N4CCN(C)CC4)ccc3OCC)nc12` [Sildenafil citrate], 4.28; that for `CNS(=O)(=O)Cc1ccc2[nH]cc(CCN(C)C)c2c1` [Sumatriptan succinate], -4.97. The same measure for `O=C(O)C[C@H](O)C[C@H](O)/C=C/c1c(C2CC2)nc2ccccc2c1-c1ccc(F)cc1` [Pitavastatin calcium]: -1.16; for `COc1cc2nccc(Oc3ccc(NC(=O)C4(C(=O)Nc5ccc(F)cc5)CC4)cc3)c2cc1OC`: 16.9; for `CN(C)CCc1c[nH]c2ccc(C[C@H]3COC(=O)N3)cc12` [Zolmitriptan]: 4.24. Consider `OCc1cc(C(O)CNCCCCCCOCCCCc2ccccc2)ccc1O` (configuration not stated) [Salmeterol xinafoate], for which the excitability worked out at 13.1.
